PubChem BioAssay AID1159580 (chemical genetic matrix, 2015)
Where “and” joins values, the source holds several entries; their conditions need not be identical. Equal values may be shown once. Among all 5,500 compounds or so, about 2,000 (36%) were called active. Roughly 18% stayed inconclusive and do not appear here. Cut-off read from the data, not from the text of the source: active = normalized growth mostly below about 0.91 (no sharp cut-off); inconclusive = no clear call, values can overlap the other calls; inactive = mostly above about 0.92. The list shows a part of the results.

Experiment: chemical genetic growth profiling, strain panel (AID 1159580);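 note: tested at 20 µM; growth read once vehicle control cultures reached saturation at 30 °C; 1 = growth at the plate median or of vehicle wells; lower values mean less growth of the strain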
Settings: S. cerevisiae deletion strains, growth OD

Measured: normalized growth

COc1c2ccccc2nc2occc12
0.873 (inactive) and 0.874 (active): locus YJL095W, strain BCK1, stronger effect = lower value
inactive: locus YAL013W, strain DEP1, stronger effect = lower value 0.918 | locus YAL021C, strain ccr4, stronger effect = lower value 0.943 | locus YAL026C, strain drs2, stronger effect = lower value 0.914 | locus YAL030W, strain snc1, stronger effect = lower value 0.971 | locus YBL061C, strain skt5, stronger effect = lower value 0.956 | locus YBR021W, strain FUR4, stronger effect = lower value 0.993 | locus YBR023C, strain chs3, stronger effect = lower value 0.926 | locus YBR171W, strain sec66, stronger effect = lower value 0.942 | locus YBR229C, strain ROT2, stronger effect = lower value 1 | locus YBR231C, strain swc5, stronger effect = lower value 0.969 | locus YBR279W, strain paf1, stronger effect = lower value 0.949 | locus YCL011C, strain gbp2, stronger effect = lower value 0.913 | locus YCL029C, strain bik1, stronger effect = lower value 0.953 | locus YCR088W, strain abp1, stronger effect = lower value 0.991 | locus YDL005C, strain med2, stronger effect = lower value 0.972 | locus YDL035C, strain GPR1, stronger effect = lower value 0.929 | locus YDL040C, strain nat1, stronger effect = lower value 0.982 | locus YDL074C, strain BRE1, stronger effect = lower value 0.867 | locus YDL101C, strain DUN1, stronger effect = lower value 0.934 | locus YDL185W, strain tfp1, stronger effect = lower value 0.99 | locus YDR001C, strain nth1, stronger effect = lower value 0.966 | locus YDR069C, strain doa4, stronger effect = lower value 0.942 | locus YDR137W, strain rgp1, stronger effect = lower value 0.93 | locus YDR159W, strain sac3, stronger effect = lower value 0.931 | locus YDR162C, strain NBP2, stronger effect = lower value 0.926 | locus YDR297W, strain sur2, stronger effect = lower value 0.97 | locus YDR318W, strain mcm21, stronger effect = lower value 0.928 | locus YDR334W, strain swr1, stronger effect = lower value 0.945 | locus YDR335W, strain msn5, stronger effect = lower value 0.938 | locus YDR388W, stronger effect = lower value 0.993 | locus YDR392W, strain spt3, stronger effect = lower value 0.767 | locus YEL003W, strain gim4, stronger effect = lower value 0.941 | locus YEL037C, strain rad23, stronger effect = lower value 0.954 | locus YEL061C, strain CIN8 (second series), stronger effect = lower value 0.976 | locus YEL061C, strain CIN8, stronger effect = lower value 0.993 | locus YER016W, strain bim1, stronger effect = lower value 0.981 | locus YER110C, stronger effect = lower value 0.937 | locus YER111C, strain swi4, stronger effect = lower value 0.981 | locus YER155C, strain BEM2, stronger effect = lower value 1.02 | locus YER167W, strain BCK2, stronger effect = lower value 0.941 | locus YFR010W, strain ubp6, stronger effect = lower value 0.919 | locus YGL078C, strain dbp3, stronger effect = lower value 0.944 | locus YGL167C, strain pmr1, stronger effect = lower value 0.949 | locus YGL173C, strain kem1, stronger effect = lower value 0.941 | locus YGL227W, strain vid30, stronger effect = lower value 0.989 | locus YGL248W, strain PDE1, stronger effect = lower value 0.929 | locus YGL253W, strain hxk2, stronger effect = lower value 0.946 | locus YHR013C, strain ard1, stronger effect = lower value 0.967 | locus YHR027C, strain rpn1, stronger effect = lower value 0.932 | locus YHR030C, strain SLT2, stronger effect = lower value 1 and 0.88 | locus YHR079C, strain IRE1 (second series), stronger effect = lower value 0.994 | locus YHR079C, strain IRE1, stronger effect = lower value 0.868 | locus YHR094C, strain hxt1, stronger effect = lower value 1.01 | locus YHR129C, strain ARP1, stronger effect = lower value 0.967 | locus YIL066C, strain RNR3, stronger effect = lower value 0.91 | locus YIL073C, strain SPO22, stronger effect = lower value 0.939 | locus YIL125W, strain kgd1, stronger effect = lower value 0.981 | locus YIR030C, strain dcg1, stronger effect = lower value 0.992 | locus YJL092W, strain hpr5, stronger effect = lower value 0.954 | locus YJL095W, strain BCK1 (second series), stronger effect = lower value 0.968 | locus YJL115W, strain asf1, stronger effect = lower value 0.947 | locus YJL129C, strain trk1, stronger effect = lower value 1.02 | locus YJL134W, strain LCB3, stronger effect = lower value 1.01 | locus YJL154C, strain vps35, stronger effect = lower value 0.979 | locus YJL168C, strain set2, stronger effect = lower value 0.991 | locus YJL187C, strain SWE1 (second series), stronger effect = lower value 0.927 | locus YJL187C, strain SWE1, stronger effect = lower value 0.968 | locus YJR066W, strain TOR1, stronger effect = lower value 0.894 | locus YKL009W, strain mrt4, stronger effect = lower value 0.881 | locus YKL068W, stronger effect = lower value 1.02 | locus YKL085W, strain MDH1 (second series), stronger effect = lower value 0.984 | locus YKL085W, strain MDH1, stronger effect = lower value 0.984 | locus YKL160W, strain elf1, stronger effect = lower value 0.917 | locus YKR026C, strain gcn3, stronger effect = lower value 0.982 | locus YKR091W, strain srl3, stronger effect = lower value 0.969 | locus YLL026W, stronger effect = lower value 0.974 | locus YLL041C, strain sdh2, stronger effect = lower value 0.963 | locus YLR027C, strain aat2, stronger effect = lower value 0.946 | locus YLR039C, strain RIC1, stronger effect = lower value 0.925 | locus YLR058C, strain SHM2, stronger effect = lower value 0.957 | locus YLR102C, strain apc9, stronger effect = lower value 1 | locus YLR113W, strain HOG1, stronger effect = lower value 0.872 | locus YLR221C, strain rsa3, stronger effect = lower value 0.927 | locus YLR258W, strain gsy2, stronger effect = lower value 0.938 | locus YLR262C, strain YPT6 (second series), stronger effect = lower value 0.884 | locus YLR262C, strain YPT6, stronger effect = lower value 1.04 | locus YLR268W, strain sec22, stronger effect = lower value 0.896 | locus YLR342W, strain FKS1, stronger effect = lower value 0.974 | locus YLR357W, strain rsc2, stronger effect = lower value 1.04 | locus YLR370C, strain arc18, stronger effect = lower value 0.967 | locus YLR384C, strain iki3, stronger effect = lower value 0.981 | locus YML016C, strain PPZ1, stronger effect = lower value 0.975 | locus YML120C, strain ndi1, stronger effect = lower value 0.915 | locus YML124C, strain tub3, stronger effect = lower value 0.978 | locus YMR078C, strain ctf18, stronger effect = lower value 0.974 | locus YMR125W, strain sto1, stronger effect = lower value 0.983 | locus YMR129W, stronger effect = lower value 0.975 | locus YMR205C, strain PFK2, stronger effect = lower value 0.938 | locus YMR223W, strain ubp8, stronger effect = lower value 0.912 | locus YMR231W, strain pep5, stronger effect = lower value 0.994 | locus YMR263W, strain SAP30, stronger effect = lower value 0.952 | locus YMR307W, strain GAS1, stronger effect = lower value 1.15 | locus YNL067W, strain RPL9B, stronger effect = lower value 0.951 | locus YNL128W, strain TEP1, stronger effect = lower value 0.952 | locus YNL153C, strain GIM3, stronger effect = lower value 0.889 | locus YNL183C, strain NPR1, stronger effect = lower value 0.865 | locus YNL209W, strain ssb2, stronger effect = lower value 0.952 | locus YNL233W, strain BNI4, stronger effect = lower value 0.888 | locus YNL250W, strain rad50, stronger effect = lower value 0.963 | locus YNL271C, strain bni1, stronger effect = lower value 0.985 | locus YNL298W, strain CLA4, stronger effect = lower value 0.909 | locus YNL307C, strain MCK1, stronger effect = lower value 0.908 | locus YNL322C, strain KRE1 (second series), stronger effect = lower value 0.982 | locus YNR049C, strain mso1, stronger effect = lower value 0.983 | locus YNR052C, strain pop2, stronger effect = lower value 0.955 | locus YOL012C, strain htz1 1.22 | locus YOR061W, strain CKA2, stronger effect = lower value 0.962 | locus YOR069W, strain VPS5, stronger effect = lower value 0.985 | locus YOR070C, strain gyp1, stronger effect = lower value 0.965 | locus YOR080W, strain dia2, stronger effect = lower value 0.962 | locus YOR136W, strain idh2, stronger effect = lower value 0.978 | locus YOR144C, strain elg1, stronger effect = lower value 0.97 | locus YOR231W, strain MKK1, stronger effect = lower value 0.861 | locus YOR265W, strain rbl2, stronger effect = lower value 0.98 | locus YOR316C, strain cot1, stronger effect = lower value 1.02 | locus YPL240C, strain hsp82, stronger effect = lower value 0.973 | locus YPL256C, strain CLN2, stronger effect = lower value 0.981 | locus YPR119W, strain clb2, stronger effect = lower value 1 | locus YPR141C, strain kar3, stronger effect = lower value 1.04 | locus YPR163C, strain tif3, stronger effect = lower value 0.925 | locus YPR167C, strain met16, stronger effect = lower value 0.953
active: locus YBR009C, strain hhf1, stronger effect = lower value 0.867 | locus YCL016C, strain dcc1, stronger effect = lower value 0.9 | locus YCL069W, strain vba3, stronger effect = lower value 0.882 | locus YDL192W, strain arf1, stronger effect = lower value 0.89 | locus YDR101C, strain arx1, stronger effect = lower value 0.876 | locus YDR195W, strain ref2 1.32 [resistant] | locus YDR502C, strain sam2, stronger effect = lower value 0.918 | locus YER015W, strain faa2, stronger effect = lower value 0.923 | locus YER155C, strain BEM2 (second series), stronger effect = lower value 0.648 | locus YGL086W, strain mad1, stronger effect = lower value 0.907 | locus YGL240W, strain doc1, stronger effect = lower value 0.791 | locus YGR135W, strain pre9, stronger effect = lower value 0.888 | locus YGR252W, strain gcn5, stronger effect = lower value 0.728 | locus YHR142W, strain chs7, stronger effect = lower value 0.842 | locus YHR200W, strain rpn10, stronger effect = lower value 0.882 | locus YJL164C, strain tpk1, stronger effect = lower value 0.907 | locus YJL166W, strain qcr8, stronger effect = lower value 0.901 | locus YKR001C, strain vps1, stronger effect = lower value 0.766 | locus YLL001W, strain dnm1, stronger effect = lower value 0.872 | locus YLR320W, strain mms22, stronger effect = lower value 0.871 | locus YLR330W, strain CHS5, stronger effect = lower value 0.917 | locus YLR371W, strain rom2, stronger effect = lower value 0.81 | locus YLR418C, strain cdc73, stronger effect = lower value 0.744 | locus YML032C, strain rad52, stronger effect = lower value 0.786 | locus YMR058W, strain fet3, stronger effect = lower value 0.894 | locus YNL071W, strain lat1, stronger effect = lower value 0.914 | locus YNL248C, strain rpa49, stronger effect = lower value 0.75 | locus YOL147C, strain pex11, stronger effect = lower value 0.924 | locus YOR001W, strain rrp6, stronger effect = lower value 0.89 | locus YOR083W, strain WHI5, stronger effect = lower value 0.852 | locus YOR106W, strain vam3, stronger effect = lower value 0.824 | locus YOR184W, strain ser1, stronger effect = lower value 0.855 | locus YOR270C, strain vph1, stronger effect = lower value 0.73 | locus YOR290C, strain snf2, stronger effect = lower value 0.858 | locus YPL051W, strain arl3, stronger effect = lower value 0.892 | locus YPL078C, strain atp4, stronger effect = lower value 0.842 | locus YPL106C, strain sse1, stronger effect = lower value 0.826 | strain wtn01, stronger effect = lower value 0.894
